The list is not random: actives were taken first. Their share in the collection is about 5.4%.
Vaccinia mCherry: inhibitors of vaccinia virus infection (mCherry reporter signal) | Vaccinia virus mCherry reporter infection, fluorescence | Potency, µM (top dose mostly 36.5 µM), most hits filed as inhibitors | actives 0.63% (n = 310,000); calls by dose curve; tested in A549 cells; also: nearly all actives have a fitted effect of over 35% in size
MARV entry inh: Marburg virus entry inhibition; Marburg virus pseudotyped entry inhibition, cell reporter; actives 1.8% (n = 300,000); Potency, µM (doses to about 37.8 µM), most hits filed as inhibitors; calls by dose curve; tested in HEK293 cells
FMDV antiviral: antivirals against foot and mouth disease virus | FMDV antiviral cell-based qHTS | actives 1.2% (n = 410,000) | Potency, µM (top dose mostly 57.9 µM), most hits filed as inhibitors | AID 1159524; calls by dose curve; tested in HEK293T cells; also: read-out not given here; nearly all actives have a fitted effect of over 45% in size
Sm TGR block: S. mansoni TGR enzyme inhibition; AID 485364; Potency, µM (doses to about 114 µM), most hits filed as inhibitors; Q962Y6; purified TGR, DTNB reduction, TNB absorbance 405 nm; actives 3% (n = 360,000); active = well fitted inhibition curve with a large enough effect; inconclusive = small, poorly fitted or top-dose-only effect; inactive = no such curve, though single readings can be large or run the other way; also: nearly all actives have a fitted effect of over 60% in size
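Kinetic colorimetric format: TGR-catalysed, NADPH-driven DTNB reduction monitored via TNB absorbance. Enzyme dispensed at 20 nM; compound exposure 15 min at room temperature before reaction start.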
Lassa entry inh: Lassa virus entry inhibition; Lassa virus pseudotype entry inhibition, cell reporter; Potency, µM (titrated, usually from 37.9 µM), usual class: inhibitors; actives 1.2% (n = 300,000); AID 540256; calls by dose curve; tested in HEK293 cells; also: nearly all actives have a fitted effect of over 50% in size
VACV Venus inh: inhibitors of vaccinia virus (Venus reporter). Vaccinia virus Venus reporter expression, fluorescence. Potency, µM (series often up to 36.5 µM), most hits filed as inhibitors. actives 0.46% (n = 330,000); calls by dose curve; tested in A549 cells; also: nearly all actives have a fitted effect of over 30% in size
Numbers stand for hits; 0 = inactive; ? = inconclusive; - = no result given; ! = not active in a repeat; [ ] = dose if it differs, or a comment.

SMILES	Vaccinia mCherry	MARV entry inh	FMDV antiviral	Sm TGR block	Lassa entry inh	VACV Venus inh
O=C(NCCc1ccccc1)c1ccc(CS(=O)Cc2ccc(Cl)cc2)o1 (configuration not stated)	0	0	0	35µM!	?	0
Cc1cc(C(=O)Nc2cccc(-c3nc(CNC(=O)c4ccc[n+]([O-])c4)c(C)o3)c2)c(C)o1	0	-	0	-	-	0
C#CCOCCOCCOCCNc1nc(N2CCN(C(=O)CCCCCCCCCCNC(=O)[C@H](CO)n3cc(CCCCCN)nn3)CC2)nc(N2CCN(C(=O)CCCCCCCCCCNC(=O)[C@H](CCCN=C(N)N)n3cc(C[C@@H](C)CC)nn3)CC2)n1	-	-	-	45µM	-	-
O=C(NCc1ccc(Cl)cc1)C1CCN(c2ncnc3c2nc2n3CCCCC2)CC1	0	-	0	0	0	0
CCOC(=O)N1CCC(NS(=O)(=O)c2cc3c(cc2Cl)NC(=O)CO3)CC1	0	0	0	0	1.8µM	?
COc1ccc(C(=O)Nc2ccccc2-c2nc(-c3ccc(OC)cc3)no2)cc1	0	0	0	0	0	0
COc1ccc(C(=O)NCCn2cc(SCc3cccc(F)c3)c3ccccc32)cc1OC	0	?	18µM	0	?	0
c1ccc(CSc2nnc(-c3ccco3)n2Cc2ccco2)cc1	-	?	0	45µM	?	-
CCn1nc(C)c2c(-c3ccccc3)cc(=O)n(C(C)C(=O)NCCc3ccc(OC)c(OC)c3)c21 (configuration not stated)	0	-	?	0	0	0
O=C(O)c1cccc(N2C(=O)/C(=C/c3ccc([N+](=O)[O-])cc3)C=C2c2ccccc2)c1	-	-	13µM	25µM	-	-
O=C(CCc1ccc(S(=O)(=O)N2CCOCC2)cc1)Nc1nc(COc2ccccc2)cs1	-	21µM	14µM	0	0	-
CCc1ccc2c(c1)/C(=C/C(=O)c1cccs1)C(=O)N2	-	?	20µM	0	?	-
CCOc1ccccc1NS(=O)(=O)c1c(-c2ccc(C)cc2)csc1C(=O)OC	0	-	0	0	?	0
COC(=O)/C=C/c1ccc2c(c1)S(=O)(=O)N(C1CCCC1)[C@H]2CC(=O)OC	0	-	-	-	-	0
O=C(CN1C2CCCC1CC(NC(=O)C1CCCCC1)C2)Nc1ccccc1C(F)(F)F (configuration not stated)	0	?	?	0	?	0
CNC(=O)C1CCC(Cn2c(=O)c3sccc3n(CC(=O)Nc3ccc(C)c(F)c3)c2=O)CC1 (configuration not stated)	0	-	0	0	0	0
O=C(CSc1nc2ccccc2c(=O)n1Cc1ccco1)N1CCCCCC1	-	0	?	0	?	-
CCCOCc1cc(CN2CCN(c3cccc(Cl)c3)CC2)c(O)c2ncccc12	2.82µM	?	0	0	?	0[7.34 µM]
COc1ccccc1C(=O)N1CCN(c2nc3cc(C)cc(C)c3cc2C#N)CC1	0	-	0	-	-	0
Cc1ccc(Cl)cc1NC(=O)c1cc(NC(=O)C2CCCCC2C(=O)O)ccc1N1CCOCC1 (configuration not stated)	0	0	0	0	10µM	0
CCc1cc(C(c2ccc(F)cc2)N2CCOCC2)c(NC(=O)c2ccccc2)s1 (configuration not stated)	0	0	?	3.98µM	?	0
O=C(O)c1ccc(NC2=C/C(=N/S(=O)(=O)c3ccccc3)c3ccccc3C2=O)cc1	?	4µM	11µM	20µM	7.1µM	?
Cc1ccc(NC2=C(Cl)C(=O)c3ccccc3C2=O)cc1	0	?	0	3.55µM	12.6µM	0
CC1=C(C(=O)OCC2CCCO2)C(c2ccc(C)o2)C2=C(CC(c3ccc(F)cc3)CC2=O)N1 (configuration not stated)	0	10µM	0	?	0	0
CC(=O)/C=C/c1ccccc1	0	-	0	-	-	0
SMILES	Vaccinia mCherry	MARV entry inh	FMDV antiviral	Sm TGR block	Lassa entry inh	VACV Venus inh
CSc1ccccc1C(=O)NCC1Cc2cc(F)cc(-c3cnccn3)c2O1 (configuration not stated)	0	-	0	-	-	0
Cc1ccc(C(=O)CCS(=O)(=O)c2ccc(Cl)cc2)cc1	0	0	0	0.355µM	?	0
Cc1c2c(=O)n(-c3nc4ccccc4s3)nc-2cc(O)n1Cc1ccccc1	-	-	7.1µM	0	-	-
CCN(CC)CCN(C)c1ccc(/C=C/c2ccnc3ccccc23)cc1	0	-	-	-	-	0
O=S(=O)(CCc1nc2ccccc2o1)c1ccc2ccccc2c1	-	0	0	0	0	0
CC(=O)N1N=C(c2ccccc2)CC1c1cn(Cc2ccccc2)c2ccccc12 (configuration not stated)	?	?	31.6µM	0	?	?
CCOC(=O)CS(=O)(=O)c1nc(-c2ccccc2)cc(C(F)(F)F)n1	-	?	22µM	?	?	10µM
Cc1ccc(-c2cc3c(n2-c2ccc(F)cc2)CC(C)(C)CC3=O)cc1	0	0	0	0	0	0
CCOC(=O)c1sc2ccccc2c1S(=O)(=O)Nc1cc(OC)ccc1OC	0	-	0	0	0	0
COc1ccc(-c2c(C#N)c(SCC(=O)Nc3ccccc3C)nc(C)c2C(=O)Nc2ccccc2)cc1OC	0	-	0	0	0	0
CCOC(=O)N1CCc2cc(OC)c(OC)c3c2c1cc1cc(OC)c(OC)cc13	0	7.9µM	?	-	?	?
CCOC(=O)Oc1ccc2oc(=O)cc(C)c2c1	-	0	0	0	0	-
CC1(C)CC(N2CCN(c3ccccc3)CC2)=CC(=[N+]2CCCC2)C1	?	?	-	0	?	?
CCCN1C(=O)c2ccccc2NC1c1ccc(OC)c(COc2cccc(C)c2C)c1 (configuration not stated)	0	-	-	-	-	0
COC(=O)CSc1nnc(-c2ccco2)n1Cc1ccco1	-	0	0	13µM	0	0
O=C(Cc1ccc2c(c1)OCO2)N1CCOc2ccc(CN3CCOCC3)cc2C1	0	-	0	-	-	0
CN(c1ccc(F)cc1)S(=O)(=O)c1ccc(Cl)c(C(=O)Nc2ccncc2)c1	0	0	20µM	0	0	0
O=C(NN=Cc1ccc(N(CCCl)CCCl)cc1)c1cc(=O)[nH]c(=O)[nH]1	0	?	0	-	?	0
C[C@@H]1CC[C@H]2C(=O)N(Cc3cccc([N+](=O)[O-])c3)C[C@@H](O)CN2[C@@H]1c1cccc(Br)c1	-	?	-	-	0	-
O=C(NCCO)c1cn(C2CCN(Cc3c(F)cccc3Cl)CC2)nn1	0	-	0	-	-	0
CCc1ccccc1NC(c1nnc(-c2cccc(F)c2)o1)c1ccc(F)cc1Cl (configuration not stated)	0	0	0	0	0	0
COc1ccc(N2C(=O)CC(Sc3n[nH]c(-c4cccc(C)c4)n3)C2=O)cc1 (configuration not stated)	0	?	0	0.32µM	0	0
CC(C)c1c(C(=O)N2CCN(CCO)CC2)cnn1-c1nccc(-c2cccs2)n1	0	-	0	-	-	0
Cc1cc(Nc2sc(C(=O)c3ccc(F)cc3)c(N)c2C(=O)Nc2ccc(F)cc2)ccc1Cl	5.01µM	-	10µM	0	?	?
